# From ChEMBL document CHEMBL2218924, “A broad activity screen in support of a chemogenomic map for kinase signalling research and drug discovery” (Biochem J, 2013)
# Target: High affinity nerve growth factor receptor (Homo sapiens) (UniProt P04629)
# Conditions: at 1 µM
# High affinity nerve growth factor receptor (Homo sapiens), sequence (P04629 33-796 limits assumed): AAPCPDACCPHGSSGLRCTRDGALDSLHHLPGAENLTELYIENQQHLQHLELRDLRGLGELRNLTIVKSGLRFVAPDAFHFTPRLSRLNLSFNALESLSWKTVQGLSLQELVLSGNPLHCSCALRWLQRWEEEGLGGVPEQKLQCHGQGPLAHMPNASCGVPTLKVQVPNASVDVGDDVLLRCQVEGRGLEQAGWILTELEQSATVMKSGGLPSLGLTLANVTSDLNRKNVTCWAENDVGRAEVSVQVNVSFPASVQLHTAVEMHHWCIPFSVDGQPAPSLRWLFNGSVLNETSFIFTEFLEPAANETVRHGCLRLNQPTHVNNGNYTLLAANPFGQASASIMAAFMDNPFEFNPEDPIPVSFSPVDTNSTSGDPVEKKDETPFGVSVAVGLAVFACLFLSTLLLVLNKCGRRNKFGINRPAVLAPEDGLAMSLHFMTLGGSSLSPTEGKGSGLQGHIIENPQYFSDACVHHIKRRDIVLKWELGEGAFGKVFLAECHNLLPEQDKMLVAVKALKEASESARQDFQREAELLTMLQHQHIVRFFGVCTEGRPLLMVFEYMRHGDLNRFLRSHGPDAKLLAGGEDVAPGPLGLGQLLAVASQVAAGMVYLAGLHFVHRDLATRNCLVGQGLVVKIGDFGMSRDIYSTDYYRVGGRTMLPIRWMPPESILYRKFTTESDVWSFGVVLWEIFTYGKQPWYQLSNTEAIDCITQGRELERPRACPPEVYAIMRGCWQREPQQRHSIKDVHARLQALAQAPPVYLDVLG
row,Compound,residual activity
1,O=[N+]([O-])/C=C/c1ccc2c(c1)OCO2,94%
2,O=C1Nc2ccc3ncsc3c2/C1=C/c1c[nH]cn1,3%
3,c1cc(-c2cnn3cc(-c4ccc(OCCN5CCCCC5)cc4)cnc23)ccn1,28%
4,O=c1[nH]c2ccccc2n1C1CCN(Cc2ccc(-c3nc4cc5[nH]cnc5cc4nc3-c3ccccc3)cc2)CC1,86%
5,O=C1NC(=O)c2c1c1c3ccccc3n3c1c1c2c2ccccc2n1C1CCC3O1,12%
6,COc1cc2ncnc(Nc3ccc(OCc4ccccc4)cc3)c2cc1OC,69%
7,CC(C)[C@H](CO)Nc1nc(Nc2cccc(Cl)c2)c2ncn(C(C)C)c2n1,3%
8,CCn1cnc2c(Nc3cccc(Cl)c3)nc(N[C@@H]3CCCC[C@@H]3N)nc21,12%
9,C[S+]([O-])c1ccc(-c2nc(-c3ccc(F)cc3)c(-c3ccncc3)[nH]2)cc1 (centres undefined),121%
10,COc1ccc2c(c1)/C(=C/c1cnc[nH]1)C(=O)N2,3%
11,COc1cc(OC)c(/C=C2\C(=O)Nc3ccccc32)c(OC)c1,89%
12,N/C(=N\[N+](=O)[O-])N/N=C\c1ccc(-c2cccc([N+](=O)[O-])c2)o1,91%

# Target: High affinity nerve growth factor receptor (Homo sapiens) (UniProt P04629)
# Conditions: at 10 µM
row,Compound,residual activity
1,O=[N+]([O-])/C=C/c1ccc2c(c1)OCO2,116%
2,O=C1Nc2ccc3ncsc3c2/C1=C/c1c[nH]cn1,-1%
3,c1cc(-c2cnn3cc(-c4ccc(OCCN5CCCCC5)cc4)cnc23)ccn1,2%
4,O=c1[nH]c2ccccc2n1C1CCN(Cc2ccc(-c3nc4cc5[nH]cnc5cc4nc3-c3ccccc3)cc2)CC1,56%
5,O=C1NC(=O)c2c1c1c3ccccc3n3c1c1c2c2ccccc2n1C1CCC3O1,3%
6,COc1cc2ncnc(Nc3ccc(OCc4ccccc4)cc3)c2cc1OC,72%
7,CC(C)[C@H](CO)Nc1nc(Nc2cccc(Cl)c2)c2ncn(C(C)C)c2n1,1%
8,CCn1cnc2c(Nc3cccc(Cl)c3)nc(N[C@@H]3CCCC[C@@H]3N)nc21,1%
9,C[S+]([O-])c1ccc(-c2nc(-c3ccc(F)cc3)c(-c3ccncc3)[nH]2)cc1 (centres undefined),115%
10,COc1ccc2c(c1)/C(=C/c1cnc[nH]1)C(=O)N2,0%
11,COc1cc(OC)c(/C=C2\C(=O)Nc3ccccc32)c(OC)c1,59%
12,N/C(=N\[N+](=O)[O-])N/N=C\c1ccc(-c2cccc([N+](=O)[O-])c2)o1,91%
